Test results from PubChem BioAssay (NCI).
This is part of a sample that, as a whole, favours compounds with a hit. Of some 79,000 tested, about 15% had one in any assay. A number with no mark means an inactive call. Calls of active or inactive are those of the source. No stated cut-off is given here; in the data, active means growth inhibition above about 70%; inactive means the rest.

Columns and labels:
[1] = NCI Yeast Anticancer Drug Screen. Data for the rad50 strain (AID 155);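 further: 0% = growth of vehicle-only cultures of the same strain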; settings: S. cerevisiae rad50 strain growth inhibition, active compounds read high
Outline: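 Cells are treated with compound, grown, and their growth is then scored against vehicle-only cultures of the same repair-deficient yeast strain.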

[2] = NCI Yeast Anticancer Drug Screen. Data for the mec2-1 strain (AID 157); settings: S. cerevisiae mec2-1 strain, active compounds read high
Outline: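 Using mec2-1 yeast: add compound, measure growth, express inhibition versus vehicle-treated cultures.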

[3] = NCI Yeast Anticancer Drug Screen. Data for the sgs1 mgt1 strain (AID 161);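 further: 0% = growth of cultures given vehicle only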; settings: S. cerevisiae sgs1 mgt1 strain, active compounds read high
Outline: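 This yeast growth screen uses a strain with defined DNA-repair lesions; compound-treated growth is compared with vehicle-treated growth.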

[4] = NCI Yeast Anticancer Drug Screen. Data for the cln2 rad14 strain (AID 165);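 further: 0% = growth equal to vehicle treated cultures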; settings: S. cerevisiae cln2 rad14 strain, active compounds read high
Outline: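 Yeast strain cln2 rad14, bearing defects in cell cycle control and DNA repair, serves as the test system; values reflect growth inhibition compared with vehicle.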

[5] = NCI Yeast Anticancer Drug Screen. Data for the bub3 strain (AID 167); settings: S. cerevisiae bub3 mutant strain, active compounds read high
Outline: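 Part of a panel of yeast mutants defective in DNA damage repair or cell cycle regulation. Each strain is grown with compound, and inhibition is calculated relative to solvent-treated cultures.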

[6] = NCI Yeast Anticancer Drug Screen. Data for the mlh1 rad18 strain (AID 175); settings: S. cerevisiae mlh1 rad18 strain growth inhibition, active compounds read high
Outline: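 Steps: expose repair-defective yeast to compound; measure growth; express inhibition against vehicle-treated controls.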

[7] = at 5.0 µM (retest, dose inferred, filed as 0.5)
[8] = at 50.0 µM (retest, dose inferred, filed as 5.0)

SMILES	growth inhibition [1, 7]	growth inhibition [1, 8]	growth inhibition ([1]; at 50.0 µM)	growth inhibition [2, 7]	growth inhibition [2, 8]	growth inhibition ([2]; at 50.0 µM)	growth inhibition [3, 7]	growth inhibition [3, 8]	growth inhibition ([3]; at 50.0 µM)	growth inhibition [4, 7]	growth inhibition [4, 8]	growth inhibition ([4]; at 50.0 µM)	growth inhibition [5, 7]	growth inhibition [5, 8]	growth inhibition ([5]; at 50.0 µM)	growth inhibition [6, 7]	growth inhibition [6, 8]	growth inhibition ([6]; at 50.0 µM)
O=NNc1ncccc1OCc1ccccc1	9%	6%	56.9%	6%	6%	25.6%	9%	14%	0.75%	7%	9%	3.2%	10%	13%	-2.9%	9%	15%	17.8%
CC(=O)/C=N/Nc1ccccc1	15%	20%	42.1%	3%	7%	3.5%	-9%	11%	33%	0%	-8%	-9.5%	-1%	3%	7.2%	14%	32%	58.6%
Nc1nnc(Cc2ccc(Br)cc2)o1	-8%	0%	21.3%	1%	-6%	13.9%	-3%	12%	24.3%	10%	-2%	71.5% (active)	4%	6%	-13.8%	-12%	4%	58.3%
COc1cccc2c1C(=O)c1c(O)c3c(c(O)c1C2=O)C[C@@](O)(/C(C)=N/NS(C)(=O)=O)C[C@@H]3OC1CC(N)C(O)C(C)O1 (some centres not stated)	42%	94% (active)	95.2% (active)	18%	80% (active)	81.3% (active)	12%	77% (active)	94.2% (active)	15%	52%	70% (active)	12%	91% (active)	90.5% (active)	14%	89% (active)	91.6% (active)
CCCCN(CCCC)C(=O)c1ccc(Cl)cc1Cl	7%	97% (active)	98.5% (active)	7%	98% (active)	97.7% (active)	6%	97% (active)	98.4% (active)	11%	87% (active)	96.2% (active)	26%	90% (active)	96.5% (active)	13%	97% (active)	98.3% (active)
Nc1cn(C2OC(CC(c3ccccc3)(c3ccccc3)c3ccccc3)C(O)C2O)c(=O)[nH]c1=O (configuration not stated)	99% (active)	99% (active)	39%	97% (active)	97% (active)	34.9%	99% (active)	99% (active)	42.1%	96% (active)	96% (active)	37.5%	66%	66%	46.5%	97% (active)	97% (active)	34.6%
Nc1ccccc1CCc1ccccc1	0%	79% (active)	96.9% (active)	0%	74% (active)	84.5% (active)	2%	85% (active)	41.8%	-1%	78% (active)	67%	0%	74% (active)	90.8% (active)	28%	91% (active)	85.7% (active)
CCc1ccc(N(C(C)=O)C2=C(Cl)C(=O)c3ccccc3C2=O)cc1	99% (active)	99% (active)	98.4% (active)	100% (active)	99% (active)	91% (active)	100% (active)	100% (active)	99.2% (active)	99% (active)	99% (active)	77% (active)	99% (active)	100% (active)	67.9%	100% (active)	99% (active)	98.7% (active)
CSc1nc2ccccc2s1	-5%	8%	24.1%	-2%	3%	23.3%	-1%	4%	-19.4%	4%	0%	43.9%	-3%	-1%	-8.3%	-3%	5%	4.2%
N#CC(CCCCl)(c1ccccc1)c1ccccc1	2%	33%	86.8% (active)	3%	32%	84% (active)	4%	51%	88.5% (active)	0%	-3%	41.8%	-1%	22%	67%	15%	69%	92.2% (active)
Clc1ccc(OCC(Cn2ccnc2)c2ccc(Cl)cc2)cc1 (configuration not stated)	74% (active)	91% (active)	99.8% (active)	55%	80% (active)	99.9% (active)	70% (active)	97% (active)	99.8% (active)	60%	89% (active)	99.5% (active)	73% (active)	98% (active)	99.8% (active)	64%	97% (active)	99.2% (active)
COc1cc(NCc2ccc3nc(-c4ccccc4)c(N)nc3c2)cc(OC)c1OC	7%	-19%	-8.3%	-1%	-12%	-9.45%	-3%	7%	50%	5%	3%	16.6%	8%	-10%	37.2%	-16%	5%	70.3% (active)
COc1ccc(CC/C(=N/O)c2ccccc2)cc1	0%	92% (active)	97% (active)	-3%	97% (active)	96.9% (active)	8%	94% (active)	93.8% (active)	-10%	74% (active)	97% (active)	1%	90% (active)	98% (active)	-9%	96% (active)	96.9% (active)
Cc1ccc(C2=Nc3c(c(C)nn3-c3ccccc3)N=C(C(=O)O)C2)cc1	1%	78% (active)	76.2% (active)	-23%	87% (active)	82.9% (active)	-3%	62%	88.4% (active)	-4%	92% (active)	87.5% (active)	2%	89% (active)	83.4% (active)	-12%	86% (active)	59.3%
O=C(O)c1c2c(cc3c1CC1(Cc4ccccc4C1=O)C3)CCC2 (configuration not stated)	7%	7%	81.2% (active)	21%	21%	89% (active)	20%	20%	84.8% (active)	-10%	-10%	84.2% (active)	16%	16%	84.2% (active)	24%	24%	77.9% (active)
CC1=Nc2ccccc2/C1=C\c1c(C)[nH]c2ccccc12	33%	96% (active)	83% (active)	39%	98% (active)	86.8% (active)	38%	97% (active)	85.2% (active)	10%	96% (active)	74.3% (active)	53%	97% (active)	87.8% (active)	58%	94% (active)	-32.6%
Cc1[nH]c(=O)[nH]c(=O)c1CN(C)Cc1cc(Cl)cc(Cl)c1O	-4%	70% (active)	53.1%	-8%	55%	26.9%	0%	95% (active)	77.4% (active)	-3%	43%	22%	-8%	46%	30.1%	-3%	82% (active)	77.5% (active)
O=c1cccccc1[O-].O=c1cccccc1[O-].O=c1cccccc1[O-].[Nd+3]	11%	11%	91.9% (active)	20%	20%	91% (active)	15%	15%	89.3% (active)	3%	3%	80.9% (active)	9%	9%	92.5% (active)	13%	13%	87.2% (active)
Fc1cccc(CSc2n[nH]c(=S)c3nc[nH]c23)c1	0%	-3%	9.9%	-8%	-1%	10%	-1%	-10%	15.4%	-7%	-14%	40.8%	-2%	-3%	-3.85%	-16%	-16%	5.1%
